This is an account of results in PubChem BioAssay (NCATS).

Values without a mark were called inactive. Results filed as inconclusive are left out. The source made the active and inactive calls. The call rests on the fitted dose curve; in most records, active means well fitted curve in the direction sought with a large enough effect; inconclusive means small, poorly fitted or top-dose-only effect, or another doubt; inactive means no such curve, though single readings can be large; an effect the other way counts as inactive or inconclusive.

The target of assay [1] is Nuclear receptor subfamily 1 group I member 3 (Homo sapiens) (UniProt Q14994). The experiment in a line: Primary qHTS for antagonist of constitutive androstane receptor (CAR) against the NCATS DSHEA and TCM libraries (AID 1794836). Further: series mostly up to about 40 µM. Put shortly: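 HepG2 cells stably carrying hCAR and a CYP2B6 luciferase reporter (2,500 cells/well) attached for 5 h, then received compounds with 48 uM CITCO for 24 h at 37C. ONE-Glo luminescence read antagonism; CellTiter-Fluor (405/540 nm) gave viability.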
Sequence of Nuclear receptor subfamily 1 group I member 3 (Homo sapiens) (Q14994 whole entry, looked up): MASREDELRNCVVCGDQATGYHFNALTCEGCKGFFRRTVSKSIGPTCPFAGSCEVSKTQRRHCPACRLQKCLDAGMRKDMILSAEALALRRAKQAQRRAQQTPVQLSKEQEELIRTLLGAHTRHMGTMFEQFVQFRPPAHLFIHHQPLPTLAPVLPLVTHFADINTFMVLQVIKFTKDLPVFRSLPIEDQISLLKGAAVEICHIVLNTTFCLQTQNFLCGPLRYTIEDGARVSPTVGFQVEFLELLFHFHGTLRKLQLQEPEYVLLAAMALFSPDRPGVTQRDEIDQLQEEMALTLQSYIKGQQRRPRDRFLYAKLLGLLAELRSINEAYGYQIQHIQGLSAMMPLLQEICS
(In general: In qHTS, concentration-response curves come from the screen itself.)

The nature of assay [2]: Viability counterscreen for antagonist of constitutive androstane receptor (CAR) against the NCATS DSHEA and TCM libraries (AID 1794837).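 Further: compound exposure lasted 24 h before viability reading; 0% is about no effect.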 Put shortly:
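HepG2-CYP2B6-hCAR cells, 2,500/well, were exposed 24 hr at 37C to substances together with 48 uM CITCO (final). Viability was read as CellTiter-Fluor fluorescence (Ex/Em 405/540 nm) after 1 hr.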

Assay [3] is described as follows: Viability counterscreen for agonist of constitutive androstane receptor (CAR) against the NCATS DSHEA and TCM libraries (AID 1794838).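 Further: HepG2 cells with CYP2B6 reporter and hCAR plus 0.75 µM PK11195 antagonist; 0% is about no effect.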 Put shortly: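 HepG2-CYP2B6-hCAR cells (2,500/well) treated 24 h at 37C with compounds plus 0.75 uM PK11195; viability read by CellTiter-Fluor fluorescence, Ex/Em 405/540 nm.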
Assay [4] has as its target Nuclear receptor subfamily 1 group I member 3 (Homo sapiens) (UniProt Q14994). The assay is described as follows: Primary qHTS for agonist of constitutive androstane receptor (CAR) against the NCATS DSHEA and TCM libraries (AID 1794839).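 Further: HepG2 cells expressing human CAR with a CYP2B6 reporter plus PK11195 antagonist; 0% is about no effect.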 Conditions: Potency: CAR antagonist co-added at 0.75 µM unless noted. An outline of the steps:
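HepG2-CYP2B6-hCAR cells, 2,500/well, attached 5 h, then dosed with 0.75 µM PK11195 (final) for 24 h at 37 °C. Luciferase luminescence read (ONE-Glo); CellTiter-Fluor viability (Ex/Em 405/540 nm) in same wells; CITCO positive control.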

Assay [5] can be described thus: HepG2 viability counterscreen (readout 2: ATP content) against the NCATS DSHEA and TCM libraries (AID 1794840). Further: 0% is about no effect. Put shortly:
(§1)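 HepG2 cells, 1,000/well, attached ~4 h, then exposed ~24 h at 37C to substances. Protease activity read by fluorescence of 25 uM GF-AFC (Ex/Em 380/510 nm) after 30 min; ATP then by CellTiter-Glo luminescence.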
On the technique in general: A counterscreen serves to expose hits that act by an unwanted route or on another target.

Assay [6] is described as follows: HepG2 viability counterscreen (readout 1: protease activity) against the NCATS DSHEA and TCM libraries (AID 1794841).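 Further: cells exposed to compounds for about 24 h before the protease read; 0% is about no effect.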 An outline of the steps: as §1
Assay [7] has as its target Cytochrome P450 3A4 (Homo sapiens) (UniProt P08684). The experiment in a line: qHTS for inhibitors of CYP3A4 against the NCATS DSHEA and TCM libraries (AID 1919971). Further: potency means the concentration at half of the fitted maximal effect. Put shortly: (§2)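 Substances were tested against enzyme with a pro-luciferin substrate; minus-enzyme wells served as background. After NADPH-initiated oxidation (30-45 min, RT), light was generated with P450-Glo reagent.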

The target in assay [8] is Cytochrome P450 2C9 (Homo sapiens) (UniProt P11712). The assay is described as follows: qHTS for inhibitors of CYP2C9 against the NCATS DSHEA and TCM libraries (AID 1919973). Further: potency means the concentration at half of the fitted maximal effect. Put shortly:
as §2

Assay [9] addresses Cytochrome P450 2C19 (Homo sapiens) (UniProt P33261). The assay is described as follows: qHTS for inhibitors of CYP2C19 against the NCATS DSHEA and TCM libraries (AID 1919974).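 Further: luminescence from luciferin released by CYP2C19 oxidation of a pro-luciferin substrate.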 Further: potency means the concentration at half of the fitted maximal effect. An outline of the steps:
as §2

Assay [10] is described as follows: KB-3-1 P-gp reporter qHTS against the NCATS DSHEA and TCM libraries (AID 1919975). Further: 0% is about no effect. Put shortly:
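Parental KB-3-1 cells, 500 cells/well, in DMEM with 10% FBS, exposed 72 h at 37 C to compounds in concentration-response. Viability read by CellTiter-Glo luminescence after 30 min at room temperature.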

The target of assay [11] is Cytochrome P450 1A2 (Homo sapiens) (UniProt P05177). The experiment in a line: qHTS for inhibitors of CYPIA2 against the NCATS DSHEA and TCM libraries (AID 1919976). Further: series mostly up to about 37 µM; on the % scale 0 is the no-effect control and ±100 the full control effect. Put shortly: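 Luminescence read-out: pro-luciferin converted to D-luciferin by CYP1A2, detected with P450-Glo reagent after 30 min RT. Enzyme plus substrate got compounds for 15 min RT; NADPH regeneration solution (final 1x) started a 30-45 min reaction, light-protected.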
Sequence of Cytochrome P450 1A2 (Homo sapiens) (P05177 whole entry, looked up): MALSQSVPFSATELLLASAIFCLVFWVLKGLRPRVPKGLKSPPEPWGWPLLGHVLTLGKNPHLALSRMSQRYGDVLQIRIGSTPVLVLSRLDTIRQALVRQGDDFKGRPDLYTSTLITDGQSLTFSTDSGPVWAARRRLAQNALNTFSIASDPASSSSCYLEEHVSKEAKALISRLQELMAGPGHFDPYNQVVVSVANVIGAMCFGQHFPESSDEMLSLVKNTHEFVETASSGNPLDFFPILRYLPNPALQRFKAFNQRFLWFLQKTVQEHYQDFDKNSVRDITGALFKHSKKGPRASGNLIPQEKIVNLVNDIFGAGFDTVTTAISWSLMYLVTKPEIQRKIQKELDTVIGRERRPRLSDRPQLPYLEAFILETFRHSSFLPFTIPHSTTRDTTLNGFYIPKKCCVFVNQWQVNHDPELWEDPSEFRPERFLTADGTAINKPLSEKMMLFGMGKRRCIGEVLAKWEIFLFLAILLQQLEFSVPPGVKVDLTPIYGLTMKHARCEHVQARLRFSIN

A short description of assay [12]: KB-8-5-11 P-gp reporter qHTS against the NCATS DSHEA and TCM libraries (AID 1919977). Further: potency means the concentration at half of the fitted maximal effect. An outline of the steps:
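P-gp-overexpressing KB-8-5-11 cells were screened in colchicine-free medium at 500 cells/well, as a titration series. Cells were exposed for 72 h at 37C. Viability was read by CellTiter-Glo luminescence after 30 min at room temperature.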

The nature of assay [13]: qHTS Counterscreen for compound interference against the NCATS DSHEA and TCM libraries (AID 1919978).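 Further: compounds preincubated with 1 µM D-luciferin or buffer before detection reagent; % of control where 0% means no effect.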 As to conditions: firefly luciferase detection reagent interference, luminescence. Put shortly: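 Firefly luciferase detection reagent was added after compounds (19.5 nM–39.8 uM final) had been incubated 15 min at room temperature with 1 uM D-luciferin or with 100 mM phosphate buffer alone. Luminescence was read after 30 min at room temperature.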

The nature of assay [14]: Dual reporter qHTS for agonist of Pregnane X Receptor (hPXR) against the NCATS DSHEA and TCM libraries: Fluorescence readout (AID 1920058). Further: 0% is about no effect. An outline of the steps: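 Fluorescence read-out for cell viability: CellTiter-Fluor, 1 h at 37 °C, Ex/Em 405/540 nm. This followed ~24 h treatment of hPXR-Luc HepG2 cells with substances in agonist mode.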
Assay [15] concerns the target Nuclear receptor subfamily 1 group I member 2 (Homo sapiens) (UniProt O75469). The assay is described as follows: Dual reporter qHTS for antagonist of Pregnane X Receptor (hPXR) against the NCATS DSHEA and TCM libraries: Luminescence Readout (AID 1920060).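 Further: HepG2 cells carrying hPXR luciferase reporter stimulated with rifampicin at 2 µM; 0% is about no effect.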 Put shortly:
(§3)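 Antagonist mode: rifampicin 2 uM final co-added with compounds to hPXR-LucHepG2 cells for 24 h at 37C. Viability by CellTiter-Fluor, Ex/Em 405/540 nm, 1 h; reporter by ONE-Glo luminescence.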

Assay [16] in a line: Dual reporter qHTS for antagonist of Pregnane X Receptor (hPXR) against the NCATS DSHEA and TCM libraries: Fluorescence Readout (AID 1920061). Further: 0% is about no effect. An outline of the steps:
as §3

Sequence of Nuclear receptor subfamily 1 group I member 2 (Homo sapiens) (O75469 whole entry, looked up): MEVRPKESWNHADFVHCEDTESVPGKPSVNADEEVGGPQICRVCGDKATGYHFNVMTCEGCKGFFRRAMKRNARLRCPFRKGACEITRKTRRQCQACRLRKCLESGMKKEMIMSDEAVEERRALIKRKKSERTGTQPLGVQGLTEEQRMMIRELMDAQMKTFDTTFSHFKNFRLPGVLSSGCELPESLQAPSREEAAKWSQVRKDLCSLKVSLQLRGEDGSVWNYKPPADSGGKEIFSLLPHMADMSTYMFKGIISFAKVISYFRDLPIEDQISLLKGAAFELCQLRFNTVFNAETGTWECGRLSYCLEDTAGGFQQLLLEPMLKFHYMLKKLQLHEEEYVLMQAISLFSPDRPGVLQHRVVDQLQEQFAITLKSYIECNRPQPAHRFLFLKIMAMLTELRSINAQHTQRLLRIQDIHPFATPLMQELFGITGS
Sequence of Cytochrome P450 2C19 (Homo sapiens) (P33261 whole entry, looked up): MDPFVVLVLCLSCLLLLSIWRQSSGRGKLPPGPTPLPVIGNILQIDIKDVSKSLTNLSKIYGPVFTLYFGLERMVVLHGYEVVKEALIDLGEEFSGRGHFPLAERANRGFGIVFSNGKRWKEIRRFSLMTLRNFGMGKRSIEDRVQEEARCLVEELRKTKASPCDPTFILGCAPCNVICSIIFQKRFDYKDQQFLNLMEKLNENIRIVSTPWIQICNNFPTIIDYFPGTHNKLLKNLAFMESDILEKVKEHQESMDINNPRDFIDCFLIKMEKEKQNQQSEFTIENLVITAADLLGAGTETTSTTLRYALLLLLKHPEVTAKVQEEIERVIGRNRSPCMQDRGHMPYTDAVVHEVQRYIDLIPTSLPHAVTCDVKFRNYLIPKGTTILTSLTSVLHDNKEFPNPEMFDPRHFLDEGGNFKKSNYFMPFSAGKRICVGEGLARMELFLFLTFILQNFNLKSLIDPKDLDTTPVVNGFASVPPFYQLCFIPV
Sequence of Cytochrome P450 3A4 (Homo sapiens) (P08684 whole entry, looked up): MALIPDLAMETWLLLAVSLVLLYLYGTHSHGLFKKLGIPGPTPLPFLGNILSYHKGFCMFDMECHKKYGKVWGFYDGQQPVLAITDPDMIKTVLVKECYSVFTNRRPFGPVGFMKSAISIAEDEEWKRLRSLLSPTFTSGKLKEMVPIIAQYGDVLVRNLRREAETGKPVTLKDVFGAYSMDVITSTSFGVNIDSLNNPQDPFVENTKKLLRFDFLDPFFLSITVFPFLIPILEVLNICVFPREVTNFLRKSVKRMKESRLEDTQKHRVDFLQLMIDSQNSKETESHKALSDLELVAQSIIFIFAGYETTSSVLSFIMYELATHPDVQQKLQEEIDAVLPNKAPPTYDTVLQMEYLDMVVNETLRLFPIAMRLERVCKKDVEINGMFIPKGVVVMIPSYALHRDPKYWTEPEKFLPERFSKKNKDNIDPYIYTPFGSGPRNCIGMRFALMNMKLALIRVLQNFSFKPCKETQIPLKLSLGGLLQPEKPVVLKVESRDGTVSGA
Sequence of Cytochrome P450 2C9 (Homo sapiens) (P11712 whole entry, looked up): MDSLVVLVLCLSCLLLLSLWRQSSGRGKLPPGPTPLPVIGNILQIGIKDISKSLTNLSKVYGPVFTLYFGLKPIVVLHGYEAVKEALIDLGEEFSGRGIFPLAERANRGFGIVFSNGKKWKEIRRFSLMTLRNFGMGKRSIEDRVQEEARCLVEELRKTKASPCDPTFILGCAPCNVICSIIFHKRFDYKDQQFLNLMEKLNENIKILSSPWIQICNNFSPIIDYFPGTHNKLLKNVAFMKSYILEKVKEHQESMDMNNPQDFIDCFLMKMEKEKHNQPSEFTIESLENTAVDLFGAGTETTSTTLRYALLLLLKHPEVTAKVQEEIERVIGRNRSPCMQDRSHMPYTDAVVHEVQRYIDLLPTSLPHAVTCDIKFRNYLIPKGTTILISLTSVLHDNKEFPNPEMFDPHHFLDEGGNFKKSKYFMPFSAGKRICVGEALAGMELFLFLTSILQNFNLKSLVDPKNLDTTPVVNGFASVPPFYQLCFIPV

For the molecule `COC1=C[C@@]23CCN(C)[C@H](Cc4ccc(OC)c(O)c42)C3=CC1=O`, the Potency result in [1], in [4], in assay [7], in assay [8], in assay [9] and in [11] was “inactive” in each case. Also, in assay [12], the Potency entry is “inactive”. Moreover, the call in assay [2], in assay [3], in assay [5], in [6], in assay [10] and in [14] was inactive. The result in assay [15] and in [16] was inactive. In addition, the max response in assay [13] is -3.14%.

Consider `COC1=C(OC)C(=O)C(C/C=C(\C)CC/C=C(\C)CC/C=C(\C)CC/C=C(\C)CC/C=C(\C)CC/C=C(\C)CC/C=C(\C)CC/C=C(\C)CC/C=C(\C)CCC=C(C)C)=C(C)C1=O`, for which the Potency entry in assay [1] and in assay [12] was “inactive” each time.

`C=C(C)C(CC=C(C)C)CC12CC(CC=C(C)C)C(C)(C)C(CC=C(C)C)(C(=O)/C(=C(\O)c3ccc(O)c(O)c3)C1=O)C2=O` (configuration not stated): the Potency entry in [1] was “inactive”.

Take `CC(C)=CCCC(C)(OC1OC(COC2OC(CO)C(O)C2O)C(O)C(O)C1O)C1CCC2(C)C1C(O)CC1C3(C)CCC(OC4OC(CO)C(O)C(O)C4OC4OC(CO)C(O)C(O)C4O)C(C)(C)C3CCC12C` (configuration not stated): the Potency entry in [1] and in assay [12] was “inactive” each time.

On to `COc1cc(-c2oc3cc(O)cc(O)c3c(=O)c2O)ccc1O`, for which the Potency result in [1] is “inactive”.

Consider `O=C(OC[C@H]1O[C@@H](OC(=O)c2cc(O)c(O)c(O)c2)[C@H](OC(=O)c2cc(O)c(O)c(O)c2)[C@@H](OC(=O)c2cc(O)c(O)c(O)c2)[C@@H]1OC(=O)c1cc(O)c(O)c(O)c1)c1cc(O)c(O)c(O)c1`, for which the Potency entry in [1] and in assay [12] was “inactive” throughout.

Take `C=C[C@H]1CN2CCc3c([nH]c4ccccc34)[C@H]2C[C@@H]1/C(=C\OC)C(=O)OC`: the Potency result in [1] and in [4] was “inactive” in each case. The outcome in assay [2], in [3], in assay [5], in assay [6], in [14] and in assay [15] was inactive. Further, the result in assay [16] was inactive. Moreover, the Potency in [7] was 14.1 µM (active); in assay [8], 3.16 µM (active); in [9], 7.08 µM (active); in assay [12], 22.4 µM (active). Further, in [13], the max response was -1.5%.

Consider `C=C1CC[C@H](O)C/C1=C\C=C1/CCC[C@]2(C)[C@@H]([C@H](C)CC[C@H](C)C(C)C)CC[C@@H]12`, for which the Potency entry in [1] and in assay [12] was “inactive” in each case.

Take `CC12CC3(O)OC(O1)C1(COC(=O)c4ccc(O)cc4)C3CC21OC1OC(CO)C(O)C(O)C1O` (configuration not stated): the Potency result in [1] and in [12] was “inactive” each time.
